In PubChem BioAssay AID1159580 (chemical genetic matrix, 2015):
Several values for one entry are separate records, joined by “and”; a condition that tells them apart may be missing. Equal entries are not always repeated. Among all 5,500 compounds or so, about 2,000 (36%) were called active. About 18% were inconclusive and are not listed. Cut-off read from the data, not from the text of the source: active = normalized growth mostly below about 0.91 (no sharp cut-off); inconclusive = no clear call, values can overlap the other calls; inactive = mostly above about 0.92. The list shows a part of the results.

Assay: chemical genetic growth profiling, strain panel (AID 1159580);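 note: tested at 20 µM; growth read once vehicle control cultures reached saturation at 30 °C; 1 = growth at the plate median or of vehicle wells; lower values mean less growth of the strain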
Conditions: S. cerevisiae deletion strains, growth OD

Measured: normalized growth

COC1=C[C@@H]2[C@@H]3Cc4ccc(OC)c(O)c4[C@]2(CCN3C)CC1=O
inactive: locus YAL013W, strain DEP1, active compounds read low 0.985 | locus YAL021C, strain ccr4, active compounds read low 1.01 | locus YAL026C, strain drs2, active compounds read low 1 | locus YAL030W, strain snc1, active compounds read low 1 | locus YBL061C, strain skt5, active compounds read low 1.01 | locus YBR009C, strain hhf1, active compounds read low 1 | locus YBR021W, strain FUR4, active compounds read low 1.04 | locus YBR023C, strain chs3, active compounds read low 1 | locus YBR171W, strain sec66, active compounds read low 0.983 | locus YBR229C, strain ROT2, active compounds read low 0.961 | locus YBR231C, strain swc5, active compounds read low 0.995 | locus YBR279W, strain paf1, active compounds read low 0.991 | locus YCL011C, strain gbp2, active compounds read low 1 | locus YCL016C, strain dcc1, active compounds read low 0.977 | locus YCL029C, strain bik1, active compounds read low 0.967 | locus YCL069W, strain vba3, active compounds read low 1.01 | locus YCR088W, strain abp1, active compounds read low 0.987 | locus YDL005C, strain med2, active compounds read low 0.997 | locus YDL035C, strain GPR1, active compounds read low 1 | locus YDL040C, strain nat1, active compounds read low 1 | locus YDL074C, strain BRE1, active compounds read low 0.952 | locus YDL101C, strain DUN1, active compounds read low 0.972 | locus YDL134C, strain PPH21, active compounds read low 0.981 | locus YDL185W, strain tfp1, active compounds read low 0.929 | locus YDL192W, strain arf1, active compounds read low 0.987 | locus YDR001C, strain nth1, active compounds read low 1 | locus YDR069C, strain doa4, active compounds read low 0.979 | locus YDR101C, strain arx1, active compounds read low 1 | locus YDR137W, strain rgp1, active compounds read low 0.972 | locus YDR150W, strain NUM1, active compounds read low 0.971 | locus YDR159W, strain sac3, active compounds read low 0.967 | locus YDR162C, strain NBP2, active compounds read low 0.969 | locus YDR195W, strain ref2 0.967 | locus YDR297W, strain sur2, active compounds read low 1 | locus YDR318W, strain mcm21, active compounds read low 0.995 | locus YDR334W, strain swr1, active compounds read low 0.984 | locus YDR335W, strain msn5, active compounds read low 0.986 | locus YDR388W, active compounds read low 0.984 | locus YDR392W, strain spt3, active compounds read low 0.988 | locus YDR502C, strain sam2, active compounds read low 0.986 | locus YEL003W, strain gim4, active compounds read low 1 | locus YEL037C, strain rad23, active compounds read low 0.999 | locus YEL061C, strain CIN8 (second series), active compounds read low 0.999 | locus YEL061C, strain CIN8, active compounds read low 0.982 | locus YER015W, strain faa2, active compounds read low 0.986 | locus YER016W, strain bim1, active compounds read low 1 | locus YER110C, active compounds read low 0.969 | locus YER111C, strain swi4, active compounds read low 1.01 | locus YER155C, strain BEM2 (second series), active compounds read low 1.01 | locus YER155C, strain BEM2, active compounds read low 1 | locus YER167W, strain BCK2, active compounds read low 1 | locus YFR010W, strain ubp6, active compounds read low 1.01 | locus YGL078C, strain dbp3, active compounds read low 0.971 | locus YGL086W, strain mad1, active compounds read low 0.99 | locus YGL167C, strain pmr1, active compounds read low 0.986 | locus YGL173C, strain kem1, active compounds read low 0.99 | locus YGL227W, strain vid30, active compounds read low 1 | locus YGL240W, strain doc1, active compounds read low 1 | locus YGL248W, strain PDE1, active compounds read low 0.972 | locus YGL253W, strain hxk2, active compounds read low 1.01 | locus YGR078C, strain PAC10, active compounds read low 0.965 | locus YGR135W, strain pre9, active compounds read low 0.959 | locus YGR229C, strain SMI1, active compounds read low 0.974 | locus YGR252W, strain gcn5, active compounds read low 1 | locus YHR013C, strain ard1, active compounds read low 0.962 | locus YHR027C, strain rpn1, active compounds read low 0.992 | locus YHR030C, strain SLT2, active compounds read low 1 and 1.03 | locus YHR079C, strain IRE1 (second series), active compounds read low 0.987 | locus YHR079C, strain IRE1, active compounds read low 1.03 | locus YHR094C, strain hxt1, active compounds read low 0.978 | locus YHR129C, strain ARP1, active compounds read low 0.996 | locus YHR142W, strain chs7, active compounds read low 0.999 | locus YHR200W, strain rpn10, active compounds read low 0.975 | locus YIL066C, strain RNR3, active compounds read low 0.972 | locus YIL073C, strain SPO22, active compounds read low 1.03 | locus YIL125W, strain kgd1, active compounds read low 0.968 | locus YIR030C, strain dcg1, active compounds read low 0.989 | locus YJL092W, strain hpr5, active compounds read low 0.997 | locus YJL095W, strain BCK1 (second series), active compounds read low 1 | locus YJL095W, strain BCK1, active compounds read low 0.963 and 1.03 | locus YJL115W, strain asf1, active compounds read low 1.01 | locus YJL129C, strain trk1, active compounds read low 0.977 | locus YJL134W, strain LCB3, active compounds read low 0.989 | locus YJL154C, strain vps35, active compounds read low 0.988 | locus YJL164C, strain tpk1, active compounds read low 0.997 | locus YJL166W, strain qcr8, active compounds read low 1 | locus YJL168C, strain set2, active compounds read low 0.982 | locus YJL187C, strain SWE1 (second series), active compounds read low 0.958 | locus YJR043C, strain POL32, active compounds read low 1.03 | locus YJR066W, strain TOR1, active compounds read low 0.97
